Compound activity deposited in PubChem BioAssay by National Center for Advancing Translational Sciences (NCATS).
Shiga toxin inh – A qHTS for Small Molecule Inhibitors of Shiga Toxin | inhibition, % at 38.7 µM | Vero cells, Shiga toxin protein synthesis inhibition reporter | hit rate 9.2% among 290,000 | AID 2315, 2010; in the data active means inhibition mostly above about 28%, no sharp cut-off; inactive means mostly below about 43%; further: 0% is about no effect
HCMV antiviral – qHTS Assay for inhibitors of the human cytomegalovirus (HCMV). HFF cells, HCMV-luciferase reporter, 72 h; hits give low values. activity change, negative = inhibition, % at 57.5 µM. hit rate 4.5% among 410,000. AID 1259415, 2018; in the data active means activity change below about -60%; inconclusive means no clear call, values can overlap the other calls; inactive means above about -39%; further: on the % scale 0 is the no-effect control and ±100 the full control effect
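Two-dose cell screen: HFF monolayers treated with compounds and infected with luciferase-expressing HCMV at 1 PFU/cell, 72 h at 37C, then lysed for luciferase measurement.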
Pf growth 96h – Primary qHTS for delayed death inhibitors of the malarial parasite plastid, 96 hour incubation | P. falciparum luciferase reporter growth, 96 h | Potency, µM (series often up to 28.7 µM), for the others: at the highest dose activity change, negative = inhibition, actives largely listed as inhibitors | hit rate 6.9% among 320,000 | AID 504834, 2011; further: potency means the concentration at half of the fitted maximal effect; on the % scale 0 is the no-effect control and ±100 the full control effect
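Two-generation exposure (96 h) targets delayed-death phenotype. Reporter parasites carrying integrated firefly luciferase, in red cells at 2% hematocrit and 0.05% parasitemia final, kept at 37 C, 5% CO2; luminescence loss indicates inhibition.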
Pf growth 48h – Primary qHTS for delayed death inhibitors of the malarial parasite plastid, 48 hour incubation | P. falciparum luciferase growth in erythrocytes, 48 h | Potency, µM (highest dose often 28.7 µM), for the others: at the top dose activity change, negative = inhibition, hits mostly inhibitors | hit rate 5.9% among 310,000; further: potency means the concentration at half of the fitted maximal effect; on the % scale 0 is the no-effect control and ±100 the full control effect
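Growth was read as firefly luciferase luminescence after a 48 h, 37 C, 5% CO2 exposure of compounds to reporter-bearing P. falciparum cultures (0.1% parasitemia, 2% hematocrit final) in Albumax-supplemented RPMI 1640.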
Cycloheximide cs – Cycloheximide Counterscreen for Small Molecule Inhibitors of Shiga Toxin; cell reporter, cycloheximide protein synthesis inhibition counterscreen; hit rate 12% among 300,000; AID 2314, 2010; max response, %; in the data active means max response mostly above about 13%, no sharp cut-off; inactive means mostly below about 14%; further: read at 38.3 µM for the half of the compounds with a filed dose; 0% is about no effect
HCV inh – qHTS Assay for Inhibitors of Hepatitis C Virus (HCV); hit rate 3.4% among 340,000; Huh7.5.1 HCVcc-Cre infection, luciferase reporter, 44 h; AID 651820, 2012; Potency, µM (highest dose often 41.8 µM), inactives show at the top dose activity change, negative = inhibition, usual class: inhibitors; further: potency means the concentration at half of the fitted maximal effect; on the % scale 0 is the no-effect control and ±100 the full control effect
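Seed cells (1,000/well) for 4 h; treat with compound and infect with HCVcc-Cre, moi about 0.5. Incubate 44 h, then detect luciferase activity.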
The depositor's hits bear a star; i = inactive; ? = inconclusive; . = no result given; + = active, no number; ! = not active in a repeat. Most compounds without a hit are left out; they make up all but 21% or so of the library. Unless noted, the call rests on the fitted dose curve; in most records, active means well fitted inhibition curve with a large enough effect; inconclusive means small, poorly fitted or top-dose-only effect, or another doubt; inactive means no such curve, though single readings can be large or run the other way.

SMILES	Shiga toxin inh	HCMV antiviral	Pf growth 96h	Pf growth 48h	Cycloheximide cs	HCV inh
COc1ccc(OC)c(NC2=NC3(CCCC3)N=C(N)N2)c1	12.6	6.8	.	-21.5%	2.3	-23.1%
Cc1cc2oc(=O)cc(CN3CCOCC3)c2cc1O	-2.9	-17.7	22.1%	18.4%	-1.6	-1.3%
COC(=O)/C(C#N)=C/N(C)C	16.7	44.5	46.0%	2.33µM*	-0.9	12.0%
COc1ccc(C(=O)N2CCc3cc(OC)c(OC)cc3C2COc2ccc3c(C)cc(=O)oc3c2)c(OC)c1 (stereo not given)	.	13.1	.	.	.	.
C=CCSc1nn2c(=O)c3ccccc3nc2s1	48.2*	66.6	237.6%	184.6%	35.2*	-7.3%
O=C(Cn1c(-c2cccs2)cc2cc(F)ccc21)NCCc1ccc(Cl)cc1	.	-19.8	.	.	.	.
COc1ccccc1CNC(=O)C(=O)NCCC1CCCCN1S(=O)(=O)c1ccc(C)cc1 (stereo not given)	.	-6.2	?	11.7µM*	.	?
CCCOC(C(=O)OC1CCN(C)CC1)(c1ccccc1)c1ccccc1	.	.	12µM*	12µM*	.	.
CC(C)Cn1cc(NC(=O)NCc2cccc(Cl)c2)c2ccccc2c1=O	.	-12.7	.	.	.	.
Cc1nn2c(NCC(C)C)c3c(nc2c1-c1ccccc1)CCC3	2.4	.	?	?	-3.2	6.31µM*
O=C(NCc1ccc2c(c1)OCO2)c1ccco1	13.4	-13.2	-14.4%	21.2%	10.4	6.0%
COC(=O)c1ccc(N2CCN(S(=O)(=O)c3ccc(C)cc3)CC2)c([N+](=O)[O-])c1	-10.7	3.6	?	?	11.2	?
COC(=O)c1ccc(N2CCN(S(=O)(=O)c3c(C)cc(C)cc3C)CC2)c([N+](=O)[O-])c1	-13.6	-20.7	?	11.7µM*	-1.8	-11.1%
Cc1cc(C)nc(SCC(=O)Nc2ccc(Br)cn2)n1	-12.8	-9.4	-34.4%	13.4%	-2.2	?
CN1C(=O)CSc2ccc(NC(=O)N3CCc4ccccc43)cc21	25.1	195.7	?	-2.5%	-1.8	?
O=C(O)C1CCCCC1C(=O)Nc1ccc(S(=O)(=O)N2CCOCC2)cc1 (stereo not given)	.	-2.7	.	.	.	-2.2%
O=C(CN1C(=O)S/C(=C\c2ccccc2)C1=O)NC1CCS(=O)(=O)C1 (stereo not given)	9.7	-35.6	0.3%	25.9%	1.0	-7.6%
COc1ccc(CN2C(=O)C(n3c(C)ccc3C)c3cc(OC(F)(F)F)ccc32)cc1 (stereo not given)	.	-87.9*	.	.	.	.
COc1ccc(S(=O)(=O)NCc2ccccn2)c(C)c1C	-9.5	-2.0	6.7%	3.0%	-1.4	-15.8%
O=C(/C=C/c1ccccc1)OCCCN=C1NS(=O)(=O)c2ccccc21	-2.5	-10.6	5.22µM*	-3.6%	-3.0	-2.4%
COc1ccc(C2=NOC(C)(c3sc(-c4ccc(Cl)cc4)nc3C)C2)cc1 (stereo not given)	.	-4.5	.	.	.	30.1%
Cc1sc2nc[nH]c(=O)c2c1-c1ccc(Cl)cc1	-10.4	-74.0*	?	10.3%	-3.7	-11.9%
CCC1(C2=NCCN2)Cc2ccccc2O1 (stereo not given)	.	-9.4	7.57µM*!	5.2%	.	21.4%
CC(C)Cc1nnc(NC(=O)CCC(=O)N2CCN(Cc3ccc(F)cc3)CC2)s1	-11.5	-29.1	?	10.8%	-5.5	22.4µM*
O=c1[nH]c2cc3c(cc2cc1C(c1nnnn1CC1CCCO1)N1CCCC1)OCO3 (stereo not given)	24.1	-33.7	?	-2.0%	6.6	-8.6%
SMILES	Shiga toxin inh	HCMV antiviral	Pf growth 96h	Pf growth 48h	Cycloheximide cs	HCV inh
COc1cccc(Oc2ccc(S(=O)(=O)N3CCCC3)cc2[N+](=O)[O-])c1	33.7	1.3	?	10.4µM*	-3.8	?
COc1cccc(C(=O)Nc2ccc3nc4n(c(=O)c3c2)CCCC4)c1	55.9*	25.5	77.9%	13.1%	22.7*	-28.7%
O=S(=O)(c1ccc2c(c1)OCCO2)N1CCC(c2nc3ccc(Cl)cc3[nH]2)CC1	6.1	-95.7*	?	11.7µM*	-1.4	?
Cc1cccc(C)c1NC(=O)C1CCCN1S(=O)(=O)c1ccc2c(c1)n(C)c(=O)c(=O)n2C (stereo not given)	-1.7	.	?	-18.0%	1.1	19.9%
CC(C)CCNC(=O)Cn1c2c(c(-c3ccccc3Cl)cc1=O)CCC2	31.6	-79.8*	-17.6%	.	10.0	-23.6%
COCCCn1c(SCCc2ccccc2)nc2cc(OC)c(OC)cc2c1=N	-7.7	-18.1	9.28µM*	11.7µM*	1.5	12.6µM*
Cn1cc([N+](=O)[O-])c(C(=O)Nc2ccc(-c3nc4ccccc4o3)cc2)n1	69.0*	-8.6	23.5%	50.6%	38.6*	?
CN(C)C(CNC(=O)c1cc(-c2ccco2)nc2ccccc12)c1ccccc1 (stereo not given)	.	18.3	.	.	.	-23.6%
O=C(Nc1ccc2c(c1)OCCO2)c1cccc(S(=O)(=O)N2CCCCC2)c1	83.7*	?	.	16.1%	20.1*	.
CNc1ccc(-c2ccccc2OC)cn1	.	-7.4	.	.	.	.
COC(=O)C1=C(C)N(Cc2ccccc2)C(=S)NC1c1ccc(Cl)cc1 (stereo not given)	.	-23.6	.	.	.	.
CCN(CC(=O)Nc1c(F)cccc1F)C(=O)c1cc([N+](=O)[O-])ccc1N1CCCCC1	.	-37.9	3.7%	?	.	?
O=c1c2cc(N3CCOCC3)ccc2[nH]c(=S)n1CCN1CCCC1	1.1	63.8	?	?	-2.9	0.8%
C/C(=N\OC(=O)Nc1ccc(Cl)cc1)c1ccc(F)c(F)c1	53.9*	-4.8	25.9%	.	17.3*	6.2%
CC1SC(c2ccc(F)cc2)NC1=O (stereo not given)	-6.6	-1.1	-15.2%	5.4%	-2.3	1.9%
CN1CCC(=O)N([C@H](CSc2ccccc2)c2ccccc2)CC1	58.3	24.3	22.7%	31.9%	17.7*	20.9%
Cc1cc(OCC(=O)N(Cc2ccco2)c2c(N)n(Cc3ccccc3)c(=O)[nH]c2=O)ccc1Cl	.	0.0	?	?	.	?
CCOC(=O)C(C)(C)Oc1ccc(Cl)cc1	.	?	5.5%	5.7%	.	?
O=C(COC(=O)c1cnccn1)Nc1ncc(C(F)(F)F)cc1Cl	.	4.8	.	.	.	17.1%
